# Assay results taken from publication PMC4336329 (PLoS ONE, 2015).
# Among all 310,000 compounds or so, about 14,000 (4.5%) showed an effect of 50% or more. Effects have a minus sign here. The full list was thinned out, with strong results kept by preference.
# Molecular target: human ether-à-go-go-related gene (hERG) potassium channel (human, UniProt Q12809)
# Assay: primary screen, population patch clamp on CHO cells stably expressing hERG; higher = less effect of the substance
# 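Further: peak tail current of the secondary pulse compared with the same well before compound.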
# human ether-à-go-go-related gene (hERG) potassium channel, sequence (Q12809 whole entry, looked up): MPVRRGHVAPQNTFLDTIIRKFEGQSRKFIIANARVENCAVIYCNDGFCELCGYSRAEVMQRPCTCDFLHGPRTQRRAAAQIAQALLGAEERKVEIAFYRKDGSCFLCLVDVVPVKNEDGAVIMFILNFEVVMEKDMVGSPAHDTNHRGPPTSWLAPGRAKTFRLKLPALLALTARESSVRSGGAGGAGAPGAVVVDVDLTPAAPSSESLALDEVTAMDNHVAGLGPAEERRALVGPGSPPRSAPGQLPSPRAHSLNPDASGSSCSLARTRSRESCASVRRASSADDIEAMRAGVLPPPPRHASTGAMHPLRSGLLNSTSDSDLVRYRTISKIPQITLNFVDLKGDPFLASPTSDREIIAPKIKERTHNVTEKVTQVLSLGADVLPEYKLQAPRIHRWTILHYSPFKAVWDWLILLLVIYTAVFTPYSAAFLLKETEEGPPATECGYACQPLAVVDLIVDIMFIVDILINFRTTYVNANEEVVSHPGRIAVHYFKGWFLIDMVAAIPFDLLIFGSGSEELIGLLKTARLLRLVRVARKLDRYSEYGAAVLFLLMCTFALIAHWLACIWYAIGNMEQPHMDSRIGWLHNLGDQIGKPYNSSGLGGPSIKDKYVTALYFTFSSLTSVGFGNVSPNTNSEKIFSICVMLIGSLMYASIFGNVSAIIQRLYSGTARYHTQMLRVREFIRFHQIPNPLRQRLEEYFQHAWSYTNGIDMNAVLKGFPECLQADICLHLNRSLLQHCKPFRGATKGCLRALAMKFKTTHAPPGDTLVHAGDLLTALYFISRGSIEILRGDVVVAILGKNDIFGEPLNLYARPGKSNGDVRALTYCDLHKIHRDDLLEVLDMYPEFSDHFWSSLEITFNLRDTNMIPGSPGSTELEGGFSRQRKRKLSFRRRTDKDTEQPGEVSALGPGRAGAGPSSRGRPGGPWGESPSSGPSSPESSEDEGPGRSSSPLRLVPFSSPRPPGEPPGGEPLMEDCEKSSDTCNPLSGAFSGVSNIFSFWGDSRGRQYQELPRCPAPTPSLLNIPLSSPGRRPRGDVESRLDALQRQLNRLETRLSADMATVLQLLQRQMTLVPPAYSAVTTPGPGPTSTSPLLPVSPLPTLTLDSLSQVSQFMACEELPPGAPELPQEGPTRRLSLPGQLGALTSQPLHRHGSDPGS
row,SMILES,"hERG current change (%, negative = inhibition) at 10uM"
1,CC(=O)c1ccc(N2CCN(C(=O)Cn3cnc(S(=O)(=O)N4CCCCC4)c3)CC2)cc1,7.48%
2,CC(C)N1CCN(C(=O)c2ccc(OC3CCN(CCc4ccccc4)CC3)cc2)CC1,-0.0142%
3,CC1CCCN1CC#CC(O)(c1ccccc1)c1ccccc1.Cl (centres unmarked),-60.7%
4,Clc1ccccc1OCCCCn1ccnc1,-2.93%
5,COc1ccc(S(=O)(=O)Nc2cc(C(=O)NCCCN3CCOCC3)ccc2N2CCOCC2)cc1,25%
6,N=c1c(C(=O)NCC2CCCO2)cc2c(=O)n3ccccc3nc2n1Cc1ccccc1Cl (centres unmarked),-67.9%
7,COCCNC(=O)c1cc(-c2ccccc2)nn1CC1CC(c2cccnc2)=NO1 (centres unmarked),2.9%
8,O=C(Cn1nc(C(F)F)cc1C1CC1)N1CCCC1,1.61%
9,Cn1c(SCC(=O)O)nnc1-c1ccc(NC(=O)c2ccc(Cl)c(Cl)c2)cc1,7%
10,Cc1nc2ncnn2c(N2CCN(c3cccc(C(F)(F)F)c3)CC2)c1C,-64.1%
11,Cc1cccc(OCC(O)Cn2c(N3CCCCC3)nc3c2c(=O)n(C)c(=O)n3C)c1 (centres unmarked),-13.7%
12,CN(CC(=O)Nc1ccccc1Cl)C(=O)COC(=O)c1ccc(Cl)nc1,4.99%
13,CC1CN(CCCCSc2ccc(Cl)cc2)CC(C)O1.O=C(O)C(=O)O (centres unmarked),-31.6%
14,COc1ccc(NC(=O)C2CCC(CNS(=O)(=O)c3csc(C(N)=O)c3)CC2)cc1OC (centres unmarked),15.3%
15,COc1cc(C(=O)NCc2ncccc2C)ccc1OC1CCN(C(C)=O)CC1,6.34%
16,Cc1cc(-c2csc(N)n2)c(C)n1CCc1ccccc1.Cl,-12.4%
17,COc1ccccc1CCN1CCCC(CN(C)C(=O)c2ccoc2)C1 (centres unmarked),-51.2%
18,COc1cc(OC)c2c(-c3ccccc3)cc(=O)oc2c1C(CCN1CCCCC1)c1ccc2c(c1)OCO2 (centres unmarked),-53.2%
19,CC1CCCCC12NC(=O)N(CC(=O)NCCc1ccc(F)cc1)C2=O (centres unmarked),-19.7%
20,C/C(=N/OC(=O)c1c(F)cccc1F)c1nccs1,3.34%
21,Cc1ccccc1Nc1nnc(-c2ccc(C(=O)NCCO)cc2)c2ccccc12,-65.9%
22,CC(NC1CCN(Cc2ccccc2)CC1)c1ccc(F)cc1 (centres unmarked),3.46%
23,O=C(CSCc1ccccn1)Nc1ccccc1,1.85%

row,SMILES,"hERG current change (%, negative = inhibition) at 10uM"
1,Cc1ccc(CN2C3=NC(=O)CN3c3ccccc32)cc1,-5.41%
2,CCN(CC)CCNC(=O)c1cn(CC)c2ccc(S(=O)(=O)N(C)C3CCCCC3)cc2c1=O,-67.2%
3,Cn1nc(C(=O)N2CCN(S(=O)(=O)c3ccccc3)CC2)c2ccccc2c1=O,-23%
4,C/C(=N\NC(N)=S)C1C2C3CC4C5CC(C42)C1C53 (centres unmarked),-10%
5,CN(C)/C=N/c1sccc1C(N)=O,6.62%
6,O=C(OCC1OC(n2cc(Br)c(=O)[nH]c2=O)C(Br)C1O)c1ccccc1 (centres unmarked),8.3%
7,CCN1CCCC1CNC(=O)Cn1cccc1C(=O)c1ccccc1 (centres unmarked),-3.53%
8,Cc1ccccc1-c1nnn(Cc2ccc(F)cc2Cl)n1,10.6%
9,Cc1c(CN2CCC(C(=O)Nc3ccc(Oc4ccccc4)nc3)CC2)cnn1C,-32.8%
10,C[n+]1c2n(c3ccccc31)N=C(c1ccccc1)CS2.[Br-],-47.3%
11,O=C(NCC(O)c1ccc([N+](=O)[O-])cc1)c1cccc(S(=O)(=O)N2CCOCC2)c1 (centres unmarked),-13%
12,COc1ccc(OC)c(NC(=O)CCN2CCN(c3ccccc3F)CC2)c1,-22.1%
13,COC(=O)C1=C(N)N(c2ccccc2C(F)(F)F)C2=C(C(=O)CCC2)C1c1ccc2c(c1)OCO2 (centres unmarked),20.5%
14,CC(C)(C)n1nnnc1C(c1ccc2ncccc2c1)N1CCSCC1 (centres unmarked),-18.1%
15,CCOC(=O)N(Cc1ccccc1)Cc1ccc(C(=O)N[C@@H](Cc2ccccc2)C(=O)O)cc1,13.8%
16,Cc1ccc(C#CC[N+](C)(C)CC#Cc2ccccc2)cc1.[Br-],-75.9%
17,CC(CCc1ccccc1)NC(=O)c1ccc(-n2cncn2)c([N+](=O)[O-])c1 (centres unmarked),-70.9%
18,CCn1ccnc1CN1CCCC(C(=O)c2cc(Cl)ccc2OC)C1 (centres unmarked),-73.3%
19,COc1ccc2c(c1)c(C(=O)CN1CCC3(CC1)OCCO3)c(C)n2Cc1ccccc1,-53%
20,O=C1NCCN(Cc2ccoc2)C1CC(=O)N(Cc1ccccc1)CC1CCC1 (centres unmarked),8.87%
21,CCN1CCN(CCCNC(=O)C(=O)c2c(C)[nH]c3ccccc23)CC1,3.67%
22,Cc1ccc(-c2nc(-c3cccnc3)sc2CC(=O)O)cc1,11%
23,COc1cccc(-c2nn3c(-c4cccc(C)c4)nnc3s2)c1,17.5%

row,SMILES,"hERG current change (%, negative = inhibition) at 10uM"
1,Cc1ccc2c(c1)c1c(n2C)C(=O)CCC1,11.8%
2,CCC(C)n1c(-c2ccco2)nc2nc3ccccc3nc21 (centres unmarked),-3.86%
3,COCc1ccc(C(=O)N2CCCC(N(C)CCc3ccc(OC)c(OC)c3)C2)s1 (centres unmarked),-62.4%
4,O=C(CSc1nc2ccccc2c(=O)n1CCCN1CCOCC1)N1CCN(c2ccccc2)CC1,-70.6%
5,COc1cc(-c2nc(CCNC(=O)c3ccco3)cs2)cc(OC)c1OC,-24.7%
6,Cc1ccccc1C(=O)c1cccn1CC(=O)NCC(C)c1ccccc1 (centres unmarked),-20.3%
7,O=C1NN(c2cccc(Br)c2)C(=O)/C1=C\c1ccc(O)cc1,12%
8,COc1ccc(NC(=O)C23CC4CC(C2)CC(n2cnc(Br)n2)(C4)C3)cc1Cl,3.08%
9,COC(=O)c1ccccc1C(=O)N1CCCC(CCC(=O)NCc2ccc(F)c(F)c2)C1 (centres unmarked),-10.1%
10,CC1=C(c2ccccc2)[N+](=O)C2(CCCC2)N1[O-],10.3%
11,COc1ccc(S(=O)(=O)N2N=C(c3ccc(NS(C)(=O)=O)cc3)CC2c2ccco2)cc1 (centres unmarked),-74.2%
12,COc1cccc(OCc2nnc(SCC(=O)NCc3ccco3)n2C)c1,-0.586%
13,C[C@H](CCC(=O)O)[C@H]1CC[C@H]2[C@@H]3CC[C@@H]4C[C@H](O)CC[C@]4(C)[C@H]3C[C@H](O)[C@]12C,11.8%
14,COc1ccccc1OCC(O)CN1CCOCC1 (centres unmarked),15.2%
15,CC1=NNC(=O)C1CCC(=O)N/N=C/C=C/c1ccccc1 (centres unmarked),1.22%
16,COCCCN1C(=O)C(O)=C(C(=O)c2ccco2)C1c1ccccc1 (centres unmarked),21.3%
17,O=C(Nc1ccncc1)C1CCN(S(=O)(=O)c2ccccc2)CC1,3.04%
18,Cc1ccc(C(C)C)c(OCCN2CCc3ccccc3C2)c1.Cl,14.5%
19,CCC(=O)c1ccc(OCC(O)Cn2nc(C)cc2C)cc1 (centres unmarked),-7.44%
20,O=c1c2ccccc2nc2c3ccccc3c(NCc3ccco3)nn12,-17.8%
21,Cc1cc(=O)oc2cc(OCCc3ccccc3)ccc12,-0.326%
22,CC(=O)C1=C(C)NC(SCC(=O)c2ccc(Cl)c(Cl)c2)=C(C#N)C1c1ccco1 (centres unmarked),5.27%
23,Cc1ccc(CNC(=O)CCC2CCCN(Cc3cc4ccccc4o3)C2)o1 (centres unmarked),-69.2%

row,SMILES,"hERG current change (%, negative = inhibition) at 10uM"
1,COc1ccc(F)cc1S(=O)(=O)Nc1ccc2c(c1)OCO2,6.15%
2,O=C(NCc1ccco1)c1ccc(Br)c(S(=O)(=O)N2CCCCC2)c1,-53%
3,NC(=O)c1noc(C(=O)N(CC(=O)NC2CCCC2)Cc2ccc3c(c2)OCO3)c1N,-7.94%
4,O=c1cnn(-c2ccccc2)c(-c2ccccc2)c1,3.33%
5,CCn1c(C)nc2cc(S(N)(=O)=O)ccc21,21.9%
6,O=C(O)CC1SC(=Nc2cccc(C(F)(F)F)c2)NC1=O (centres unmarked),5.13%
7,CC(C)(Oc1ccc(Cl)cc1)C(=O)OCC(=O)N1CCN(c2ccccc2)CC1,-7.02%
8,O=C(COc1ncnc2ccc(Br)cc12)NC1CCCC1,2.91%
9,Cc1cccc(NC(=S)N(CCCN2CCOCC2)C(C)c2cc3ccccc3o2)c1C (centres unmarked),-20.9%
10,Cc1nn(CC#N)c(=O)n1-c1ccccc1F,10.8%
11,CSc1cccc(NC(=S)N(CCN(C)C)C(C)c2ccncc2)c1 (centres unmarked),-50.6%
12,O=C(c1ccc2c(c1)OCO2)C1CCCN(Cc2cn[nH]c2-c2ccccc2)C1 (centres unmarked),-72.2%
13,O=C1c2ccc(Oc3ccc4c(c3)C(=O)N(CCCO)C4=O)cc2C(=O)N1CCCO,-1.78%
14,Fc1ccc(N2CCN(c3nc(CN4CCOCC4)nc4scc(-c5ccccc5)c34)CC2)cc1,-5.05%
15,COc1cccc(C=Nc2ccc(N3CCOCC3)cc2)c1O,17.9%
16,CCCCCCOc1ccc(/C(C)=N/NC2=NCCN2)cc1[N+](=O)[O-],-81.3%
17,OCC1(CCCc2ccccc2)CCN(C2CCSCC2)CC1,-80.5%
18,Cc1cc(-c2ccccc2)nc(N/N=C/c2ccco2)n1,-0.804%
19,CC(NCc1ccco1)C(=O)N1CCc2ccccc2C1.Cl (centres unmarked),14%
20,CCOC(=O)c1ccc(NC(=S)NC(=O)COc2ccccc2)cc1,11%
